Data: the supplement of paper PMC11732987, “Enantioselective OTUD7B fragment discovery through chemoproteomics screening and high-throughput optimisation” (Communications Chemistry, 2025)

How the values were obtained:
Test in all cases: log2 ratio of Biotin-Ahx-Ub-VS probe labelling (fragment/DMSO); higher = less target engagement (more negative = stronger competition), active = hit call of the paper (q ≤ 0.05, log2 ratio ≤ -1)
Conditions in all cases: compound concentration: 200 uM; treatment time: 3 h
USP34 = USP34 (UniProt Q70CQ2)
Sequence of USP34 (Q70CQ2 whole entry, the tested form may be a part): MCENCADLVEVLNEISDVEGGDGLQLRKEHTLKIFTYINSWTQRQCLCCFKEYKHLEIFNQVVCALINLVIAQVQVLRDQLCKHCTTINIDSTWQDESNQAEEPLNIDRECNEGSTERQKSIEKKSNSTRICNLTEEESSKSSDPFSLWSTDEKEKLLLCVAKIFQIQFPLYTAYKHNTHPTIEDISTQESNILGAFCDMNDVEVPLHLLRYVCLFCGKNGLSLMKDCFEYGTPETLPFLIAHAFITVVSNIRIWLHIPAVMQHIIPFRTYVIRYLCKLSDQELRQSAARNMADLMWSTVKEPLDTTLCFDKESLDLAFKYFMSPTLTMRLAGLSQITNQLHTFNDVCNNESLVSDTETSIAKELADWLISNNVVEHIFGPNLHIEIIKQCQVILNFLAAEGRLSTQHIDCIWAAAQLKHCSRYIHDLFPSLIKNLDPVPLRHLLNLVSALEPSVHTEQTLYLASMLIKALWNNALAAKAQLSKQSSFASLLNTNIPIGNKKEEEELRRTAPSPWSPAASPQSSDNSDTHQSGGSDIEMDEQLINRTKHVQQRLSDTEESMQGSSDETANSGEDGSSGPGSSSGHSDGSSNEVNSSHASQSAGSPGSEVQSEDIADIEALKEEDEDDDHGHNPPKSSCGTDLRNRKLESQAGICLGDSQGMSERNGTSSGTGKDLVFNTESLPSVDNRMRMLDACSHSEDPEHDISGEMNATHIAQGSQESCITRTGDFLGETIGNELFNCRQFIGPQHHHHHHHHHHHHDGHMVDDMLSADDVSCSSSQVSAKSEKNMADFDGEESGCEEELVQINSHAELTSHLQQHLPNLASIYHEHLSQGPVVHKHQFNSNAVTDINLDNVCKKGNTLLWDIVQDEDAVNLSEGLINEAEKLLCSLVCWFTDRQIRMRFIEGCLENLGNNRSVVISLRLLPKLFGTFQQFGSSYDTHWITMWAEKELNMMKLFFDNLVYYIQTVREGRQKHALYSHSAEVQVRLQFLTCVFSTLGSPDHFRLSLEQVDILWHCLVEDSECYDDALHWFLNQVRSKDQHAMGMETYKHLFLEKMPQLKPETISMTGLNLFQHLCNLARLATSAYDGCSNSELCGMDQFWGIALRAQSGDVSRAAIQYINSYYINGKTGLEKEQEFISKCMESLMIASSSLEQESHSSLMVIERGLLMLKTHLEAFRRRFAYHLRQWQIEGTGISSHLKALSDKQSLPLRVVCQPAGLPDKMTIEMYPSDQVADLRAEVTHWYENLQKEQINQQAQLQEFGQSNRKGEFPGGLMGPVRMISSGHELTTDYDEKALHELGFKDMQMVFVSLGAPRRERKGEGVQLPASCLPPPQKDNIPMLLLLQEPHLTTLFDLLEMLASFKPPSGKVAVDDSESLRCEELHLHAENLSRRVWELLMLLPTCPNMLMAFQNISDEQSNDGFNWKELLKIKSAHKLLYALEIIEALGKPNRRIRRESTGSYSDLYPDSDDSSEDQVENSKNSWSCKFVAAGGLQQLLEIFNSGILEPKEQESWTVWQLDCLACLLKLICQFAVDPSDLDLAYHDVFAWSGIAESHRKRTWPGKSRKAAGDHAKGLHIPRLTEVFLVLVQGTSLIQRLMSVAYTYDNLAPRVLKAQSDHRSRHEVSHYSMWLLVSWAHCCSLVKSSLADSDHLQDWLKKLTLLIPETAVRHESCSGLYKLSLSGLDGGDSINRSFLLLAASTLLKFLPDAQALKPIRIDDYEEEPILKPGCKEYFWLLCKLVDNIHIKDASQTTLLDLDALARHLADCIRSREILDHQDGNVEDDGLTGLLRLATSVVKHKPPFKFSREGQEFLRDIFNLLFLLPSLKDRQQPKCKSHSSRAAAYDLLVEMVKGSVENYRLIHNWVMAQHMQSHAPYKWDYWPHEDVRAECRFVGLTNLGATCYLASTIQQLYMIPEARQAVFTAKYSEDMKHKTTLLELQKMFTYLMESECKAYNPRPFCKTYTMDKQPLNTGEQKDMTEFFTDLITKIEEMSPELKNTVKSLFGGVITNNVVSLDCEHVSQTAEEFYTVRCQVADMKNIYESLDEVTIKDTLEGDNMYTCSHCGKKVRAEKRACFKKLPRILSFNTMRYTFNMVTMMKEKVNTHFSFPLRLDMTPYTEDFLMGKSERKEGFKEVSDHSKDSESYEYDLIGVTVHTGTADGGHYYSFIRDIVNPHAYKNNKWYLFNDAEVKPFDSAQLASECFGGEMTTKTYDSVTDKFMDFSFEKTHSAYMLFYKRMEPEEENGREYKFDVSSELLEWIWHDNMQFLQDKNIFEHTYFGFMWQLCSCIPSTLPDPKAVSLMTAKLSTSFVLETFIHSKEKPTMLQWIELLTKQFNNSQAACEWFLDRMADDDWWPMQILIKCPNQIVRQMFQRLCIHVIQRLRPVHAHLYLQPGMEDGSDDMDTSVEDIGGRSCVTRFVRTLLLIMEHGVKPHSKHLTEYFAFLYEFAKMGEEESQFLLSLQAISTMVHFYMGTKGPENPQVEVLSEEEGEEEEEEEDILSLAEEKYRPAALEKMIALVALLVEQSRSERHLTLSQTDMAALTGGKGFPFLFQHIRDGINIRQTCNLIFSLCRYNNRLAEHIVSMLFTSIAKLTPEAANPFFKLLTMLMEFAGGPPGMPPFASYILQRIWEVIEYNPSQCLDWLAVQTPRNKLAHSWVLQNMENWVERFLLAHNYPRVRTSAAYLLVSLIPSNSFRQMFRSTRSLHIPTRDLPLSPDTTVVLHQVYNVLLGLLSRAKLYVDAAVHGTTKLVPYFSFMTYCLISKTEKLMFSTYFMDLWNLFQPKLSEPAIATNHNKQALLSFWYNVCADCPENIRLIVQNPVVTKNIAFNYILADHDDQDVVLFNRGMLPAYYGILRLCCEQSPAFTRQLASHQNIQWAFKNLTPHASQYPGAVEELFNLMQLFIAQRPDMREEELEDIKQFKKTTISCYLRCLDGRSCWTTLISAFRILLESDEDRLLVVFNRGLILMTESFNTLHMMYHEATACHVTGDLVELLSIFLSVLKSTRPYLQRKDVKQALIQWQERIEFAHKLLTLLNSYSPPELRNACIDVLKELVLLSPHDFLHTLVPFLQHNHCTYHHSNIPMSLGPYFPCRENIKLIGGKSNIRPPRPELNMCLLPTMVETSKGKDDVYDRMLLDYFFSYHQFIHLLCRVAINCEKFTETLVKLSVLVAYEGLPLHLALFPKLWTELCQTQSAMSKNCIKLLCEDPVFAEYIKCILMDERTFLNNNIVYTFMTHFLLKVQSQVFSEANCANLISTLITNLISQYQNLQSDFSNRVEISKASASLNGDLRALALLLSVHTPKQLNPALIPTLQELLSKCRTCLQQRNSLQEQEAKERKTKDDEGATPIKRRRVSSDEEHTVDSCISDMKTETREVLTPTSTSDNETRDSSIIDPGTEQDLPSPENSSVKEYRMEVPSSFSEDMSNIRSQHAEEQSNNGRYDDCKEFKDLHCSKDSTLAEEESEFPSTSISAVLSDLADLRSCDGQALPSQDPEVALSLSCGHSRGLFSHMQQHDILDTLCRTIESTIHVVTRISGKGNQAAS
Summary of the method: (§1)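 Global-median-normalised Spectronaut label-free quantities were compared by unpaired t-test, and values are average log2 ratios of fragment over vehicle. Only proteins with ≥2 unique peptides were used. HEK293T lysate (495 µg per sample) was treated in triplicate with fragment at 200 µM or vehicle for 3 h and then with Biotin-Ahx-Ub-VS at 0.5 µM final for 1 h. Labelled DUBs were then NeutrAvidin-enriched, digested with LysC and trypsin, and run by diaPASEF LC-MS/MS.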

USP36 = biological target: T1, USP36 (UniProt Q9P275)
T1 sequence (whole entry): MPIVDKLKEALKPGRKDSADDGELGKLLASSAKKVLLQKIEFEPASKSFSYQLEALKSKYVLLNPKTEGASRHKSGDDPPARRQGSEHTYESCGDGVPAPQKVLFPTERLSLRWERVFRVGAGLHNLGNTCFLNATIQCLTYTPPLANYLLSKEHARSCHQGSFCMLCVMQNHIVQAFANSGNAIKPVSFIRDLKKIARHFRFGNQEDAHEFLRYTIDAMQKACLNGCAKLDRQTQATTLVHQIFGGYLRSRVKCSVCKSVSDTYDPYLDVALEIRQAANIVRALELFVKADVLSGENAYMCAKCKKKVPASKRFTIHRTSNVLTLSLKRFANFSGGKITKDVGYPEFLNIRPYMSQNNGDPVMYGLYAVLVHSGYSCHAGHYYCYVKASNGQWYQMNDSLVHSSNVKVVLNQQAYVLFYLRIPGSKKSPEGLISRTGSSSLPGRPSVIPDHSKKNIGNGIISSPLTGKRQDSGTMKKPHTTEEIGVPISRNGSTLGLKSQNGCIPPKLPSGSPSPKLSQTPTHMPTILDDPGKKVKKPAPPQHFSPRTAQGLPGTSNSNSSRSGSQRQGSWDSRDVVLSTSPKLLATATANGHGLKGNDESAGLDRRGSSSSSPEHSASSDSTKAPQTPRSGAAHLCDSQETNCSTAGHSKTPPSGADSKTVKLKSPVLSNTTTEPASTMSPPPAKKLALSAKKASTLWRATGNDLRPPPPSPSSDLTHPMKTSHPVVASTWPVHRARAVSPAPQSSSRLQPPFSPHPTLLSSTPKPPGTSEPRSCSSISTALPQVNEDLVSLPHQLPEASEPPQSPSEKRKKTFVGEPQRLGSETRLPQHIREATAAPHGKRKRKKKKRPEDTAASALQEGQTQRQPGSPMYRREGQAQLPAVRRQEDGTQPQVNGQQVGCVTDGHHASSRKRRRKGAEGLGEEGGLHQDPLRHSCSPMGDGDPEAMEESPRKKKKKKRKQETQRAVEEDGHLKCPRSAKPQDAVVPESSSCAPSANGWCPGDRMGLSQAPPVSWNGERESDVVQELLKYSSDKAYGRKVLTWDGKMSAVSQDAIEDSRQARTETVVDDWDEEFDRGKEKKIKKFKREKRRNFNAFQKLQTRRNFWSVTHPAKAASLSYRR
Summary of the method: as §1

USP38 = biological target: T2, USP38 (UniProt Q8NB14)
T2 sequence (whole entry): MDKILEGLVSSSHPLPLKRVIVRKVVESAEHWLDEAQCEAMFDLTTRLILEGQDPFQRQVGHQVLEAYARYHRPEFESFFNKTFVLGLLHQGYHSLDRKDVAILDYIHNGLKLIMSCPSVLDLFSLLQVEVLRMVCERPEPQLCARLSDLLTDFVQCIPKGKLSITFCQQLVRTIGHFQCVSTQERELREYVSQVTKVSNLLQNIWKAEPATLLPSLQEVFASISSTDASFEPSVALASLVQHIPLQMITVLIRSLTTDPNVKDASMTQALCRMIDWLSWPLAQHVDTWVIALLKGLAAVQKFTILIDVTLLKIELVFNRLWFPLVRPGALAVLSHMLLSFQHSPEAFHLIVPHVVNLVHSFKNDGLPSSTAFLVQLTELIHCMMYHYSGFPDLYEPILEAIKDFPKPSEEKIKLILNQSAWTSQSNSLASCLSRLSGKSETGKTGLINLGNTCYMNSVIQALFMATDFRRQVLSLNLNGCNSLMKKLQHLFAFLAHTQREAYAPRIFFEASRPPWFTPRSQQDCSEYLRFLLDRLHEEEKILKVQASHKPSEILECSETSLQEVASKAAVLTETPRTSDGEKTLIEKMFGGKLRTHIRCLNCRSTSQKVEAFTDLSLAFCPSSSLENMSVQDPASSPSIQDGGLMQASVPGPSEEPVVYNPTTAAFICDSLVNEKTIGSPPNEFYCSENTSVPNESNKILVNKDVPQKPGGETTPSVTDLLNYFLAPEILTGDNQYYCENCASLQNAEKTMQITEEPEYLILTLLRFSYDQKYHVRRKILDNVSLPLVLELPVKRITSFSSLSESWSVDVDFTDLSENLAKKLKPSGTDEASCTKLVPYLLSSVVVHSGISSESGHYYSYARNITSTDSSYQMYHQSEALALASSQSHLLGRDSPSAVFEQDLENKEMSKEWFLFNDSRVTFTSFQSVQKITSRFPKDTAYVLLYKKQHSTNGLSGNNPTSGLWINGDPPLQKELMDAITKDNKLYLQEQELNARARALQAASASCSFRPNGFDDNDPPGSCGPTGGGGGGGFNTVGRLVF
Summary of the method: as §1

USP39 = biological target: T3, USP39 (UniProt Q53GS9)
T3 sequence (whole entry): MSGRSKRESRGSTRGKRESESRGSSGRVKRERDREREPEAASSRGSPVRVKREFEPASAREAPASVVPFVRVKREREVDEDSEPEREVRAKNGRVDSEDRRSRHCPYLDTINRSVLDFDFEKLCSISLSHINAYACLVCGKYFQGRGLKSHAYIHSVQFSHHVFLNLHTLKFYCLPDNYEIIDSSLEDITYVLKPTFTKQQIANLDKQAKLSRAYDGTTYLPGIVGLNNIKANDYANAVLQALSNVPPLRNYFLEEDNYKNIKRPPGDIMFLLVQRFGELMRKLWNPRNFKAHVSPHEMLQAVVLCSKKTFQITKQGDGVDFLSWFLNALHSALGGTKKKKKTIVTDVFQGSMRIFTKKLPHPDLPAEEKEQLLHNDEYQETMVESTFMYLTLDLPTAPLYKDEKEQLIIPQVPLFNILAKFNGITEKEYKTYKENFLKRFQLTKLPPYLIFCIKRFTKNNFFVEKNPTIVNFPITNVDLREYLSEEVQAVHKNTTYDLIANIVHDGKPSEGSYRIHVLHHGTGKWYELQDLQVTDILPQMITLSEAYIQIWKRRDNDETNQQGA
Summary of the method: as §1

USP4 = biological target: T4, USP4 (UniProt Q13107)
T4 sequence (whole entry): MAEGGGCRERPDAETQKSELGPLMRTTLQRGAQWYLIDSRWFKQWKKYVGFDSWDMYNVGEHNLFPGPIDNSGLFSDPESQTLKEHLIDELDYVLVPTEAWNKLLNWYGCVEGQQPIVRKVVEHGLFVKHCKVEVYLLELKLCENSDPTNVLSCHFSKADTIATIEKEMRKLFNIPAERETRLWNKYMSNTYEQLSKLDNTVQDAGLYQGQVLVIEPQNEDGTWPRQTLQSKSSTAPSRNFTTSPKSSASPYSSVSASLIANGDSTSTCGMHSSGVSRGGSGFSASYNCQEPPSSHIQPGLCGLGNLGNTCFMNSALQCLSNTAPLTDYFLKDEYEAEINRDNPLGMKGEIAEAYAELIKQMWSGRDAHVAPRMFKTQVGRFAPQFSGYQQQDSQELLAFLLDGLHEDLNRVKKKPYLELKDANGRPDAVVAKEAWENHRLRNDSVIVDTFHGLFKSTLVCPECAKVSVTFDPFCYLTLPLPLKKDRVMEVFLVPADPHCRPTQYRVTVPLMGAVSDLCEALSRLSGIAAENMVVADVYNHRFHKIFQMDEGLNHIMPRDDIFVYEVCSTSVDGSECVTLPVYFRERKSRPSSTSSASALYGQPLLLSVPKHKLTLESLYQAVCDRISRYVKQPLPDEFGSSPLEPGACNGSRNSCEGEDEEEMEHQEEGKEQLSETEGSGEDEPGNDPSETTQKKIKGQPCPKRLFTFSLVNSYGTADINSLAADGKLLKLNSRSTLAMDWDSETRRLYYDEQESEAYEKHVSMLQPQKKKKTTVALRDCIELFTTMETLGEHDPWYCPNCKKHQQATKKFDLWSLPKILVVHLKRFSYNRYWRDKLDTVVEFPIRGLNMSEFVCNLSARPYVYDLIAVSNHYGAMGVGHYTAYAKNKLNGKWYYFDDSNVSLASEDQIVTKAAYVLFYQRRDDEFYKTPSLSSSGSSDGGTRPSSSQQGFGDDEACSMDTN
Summary of the method: as §1

Measured: log2 ratio of Biotin-Ahx-Ub-VS probe labelling

Cc1ccc(CNC(=O)CCl)nc1C.Cl
inactive: USP34 -0.103 | USP36 0.158 | USP38 0.0543 | USP39 0.0861 | USP4 0.0382
